Source: the supplement of paper PMC3334620
Whole data set: some 33,000 sequences, median “E-score (-0.5 to 0.5)” near -0.016, cut for the highest 2% near 0.3. Only a selection was taken, and the highest values are over-represented in it overall.

Each sequence was assayed against T1, Yer184c (UniProt P39961) (assay: PBM E-score (8-mer binding enrichment) (E-score (-0.5 to 0.5)); higher = stronger / more preferred TF binding). Conditions: protein concentration: 100 nM; construct: GST-full length.
T1 sequence: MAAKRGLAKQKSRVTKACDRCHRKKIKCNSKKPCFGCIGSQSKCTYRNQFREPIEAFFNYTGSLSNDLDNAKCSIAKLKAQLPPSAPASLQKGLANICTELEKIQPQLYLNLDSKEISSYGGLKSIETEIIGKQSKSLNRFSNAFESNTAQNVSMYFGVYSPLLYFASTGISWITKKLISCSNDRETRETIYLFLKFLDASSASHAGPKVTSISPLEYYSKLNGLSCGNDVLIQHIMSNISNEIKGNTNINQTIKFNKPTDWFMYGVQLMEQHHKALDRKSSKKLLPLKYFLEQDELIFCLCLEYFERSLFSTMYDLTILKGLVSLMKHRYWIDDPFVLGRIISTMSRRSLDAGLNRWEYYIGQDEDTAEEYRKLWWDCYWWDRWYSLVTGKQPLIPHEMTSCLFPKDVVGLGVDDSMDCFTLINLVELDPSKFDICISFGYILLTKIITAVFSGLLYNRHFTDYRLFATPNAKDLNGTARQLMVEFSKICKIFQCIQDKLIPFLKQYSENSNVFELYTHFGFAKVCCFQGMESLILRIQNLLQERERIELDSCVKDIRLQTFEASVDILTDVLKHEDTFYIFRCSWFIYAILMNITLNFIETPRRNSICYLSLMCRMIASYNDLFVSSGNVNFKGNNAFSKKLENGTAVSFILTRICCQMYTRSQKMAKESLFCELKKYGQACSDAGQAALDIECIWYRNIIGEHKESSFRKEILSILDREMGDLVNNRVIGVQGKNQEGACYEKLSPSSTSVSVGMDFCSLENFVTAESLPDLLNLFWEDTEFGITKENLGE
Procedure: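 Universal 'all 10-mer' protein binding microarrays (Agilent AMADID 015681) probed with GST-tagged S. cerevisiae TFs (full-length or DBD) made by in vitro transcription/translation (PURExpress), about 100-200 nM. Bound TF was detected with fluorescent anti-GST. Each ungapped 8-mer (which stands for itself and its reverse complement) is scored by the PBM enrichment score (E-score), a modified Wilcoxon-Mann-Whitney statistic from -0.5 to +0.5, computed with the Universal PBM Analysis Suite. Scale: above 0.35 generally sequence-specific binding.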

Row | Sequence | PBM E-score
1 | CCGAATGA | 0.321
2 | ACAACCTA | -0.00165
3 | ATAATATG | 0.132
4 | CACCTCAG | -0.236
5 | ATCTTTTC | 0.0824
6 | ATGTGCCG | 0.18
7 | CGGCGGAA | 0.298
8 | ATACTCCC | 0.059
9 | AGCCCGTA | -0.276
10 | AATTGTCG | 0.035
11 | CCCACCTA | -0.241
12 | GCCGGGAA | 0.331
13 | ATATTTCG | 0.318
14 | CGTCCGGC | 0.296
15 | GACAAAAC | 0.0933
16 | ATTCGGTG | 0.155
17 | AATTTCCA | 0.145
18 | TAGACCGA | 0.105
19 | ATCTCCGG | 0.435
20 | GATAAAAC | 0.305
21 | ATCCGGTG | 0.353
22 | CCACCGGC | 0.146
23 | ACCCGGCT | 0.22
24 | AGATTCCC | -0.0681
25 | CCACAGTC | -0.3

Row | Sequence | PBM E-score
26 | CATGGAGC | -0.175
27 | ATTTCGGG | 0.157
28 | ATATTCCC | 0.176
29 | CGGCGAAA | 0.35
30 | AACCGCGT | 0.168
31 | ACCCAATA | -0.0358
32 | CGGAAACA | 0.314
33 | GATATACA | 0.128
34 | GAATCTAC | 0.0543
35 | CGGAATCA | 0.306
36 | AAATTCCA | 0.216
37 | GAGCATCC | -0.111
38 | GTATGATA | 0.226
39 | ATACACGG | 0.047
40 | GAGTCGTA | -0.0554
41 | CGGAATTC | 0.277
42 | AGGAAACA | 0.165
43 | TACGGCAA | 0.158
44 | ACTGTTGA | -0.0706
45 | GCCGTTAA | 0.169
46 | CTCCAGTC | -0.195
47 | TCAGCAAA | 0.158
48 | TCGGAACA | 0.408
49 | TACCGAAA | 0.204
50 | CCTTCGCA | -0.0813

Row | Sequence | PBM E-score
51 | ATTCTTTA | 0.0489
52 | CAGGAAAC | 0.117
53 | CCTGGTAC | -0.0559
54 | TGGGCTAA | -0.147
55 | ATTCCGCG | 0.242
56 | GGGGGGAC | -0.445
57 | GCTGAACC | 0.0738
58 | ATAAAACC | -0.0255
59 | ATATATAT | 0.336
60 | ATGTCCGC | -0.0241
61 | AGGCTCAA | -0.157
62 | CCGCGGAA | 0.416
63 | ACGGAATA | 0.321
64 | CTCGAAAA | -0.0323
65 | CCGGCGCG | 0.305
66 | GACTGCCC | -0.309
67 | TCCGAGGA | 0.196
68 | CGGATCCG | 0.445
69 | AAGAGCAA | -0.0457
70 | CACCGGCC | 0.177
71 | ACAAAACT | 0.144
72 | GTTGGACA | -0.0236
73 | GTAGTGGA | 0.177
74 | AGATTCAC | -0.157
75 | AGGAATTA | 0.0841

Row | Sequence | PBM E-score
76 | CTATATTC | -0.0128
77 | ACCGGATG | 0.307
78 | CAATATAA | 0.243
79 | AATAAATG | 0.174
80 | GCGAATGA | 0.149
81 | AGCCGCGG | 0.419
82 | GGTAAGCA | -0.146
83 | CCGCCAAA | 0.14
84 | GATGCCAA | -0.105
85 | CGGTCGCA | -0.0193
86 | CGCCCGCA | -0.0897
87 | CGATACCG | -0.0503
88 | AACCGGTG | 0.214
89 | AATTCCGC | 0.208
90 | ATTTCTCC | 0.122
91 | ATTTTATG | 0.217
92 | ATTATCCC | 0.0672
93 | CGGATAAC | 0.34
94 | CTCAAAGC | 0.114
95 | ACGGGTTC | 0.0138
96 | ATCGGCAC | 0.27
97 | CCGAACAG | 0.216
98 | CCGGCGGA | 0.369
99 | CCGGCCTA | 0.28
100 | ATTGCCAG | -0.0205

Row | Sequence | PBM E-score
101 | GTTCGGAA | 0.402
102 | AACGCCTG | -0.104
103 | AGCTTTCG | 0.105
104 | CCTGTCAG | -0.101
105 | CCGGATCC | 0.372
106 | GCTTCGTA | -0.148
107 | AGCTACCA | -0.173
108 | AGTATAAA | 0.365
109 | GATCCGCC | 0.0797
110 | TAAGCACA | 0.189
111 | GCTATCCC | -0.16
112 | CCGTCCAG | 0.122
113 | CCCCGGAC | 0.0445
114 | GAGTGCAC | -0.0537
115 | GGCCAACA | -0.0401
116 | CCGGCGGC | 0.291
117 | ATCCGCAT | 0.111
118 | GCCGAGTA | 0.262
119 | GGAAAAAC | 0.124
120 | AATTATCG | 0.305
121 | CTATCGGA | 0.319
122 | GAGCCGGC | 0.406
123 | GTTCCGTA | 0.276
124 | CCGAACCG | 0.329
125 | AACTGGGA | -0.151

Row | Sequence | PBM E-score
126 | ATGGACAT | 0.0596
127 | CCAGCCTA | -0.206
128 | AGCCGGCG | 0.372
129 | GCACCGGA | 0.33
130 | AAGCCGAA | 0.389
131 | TAAATTCA | -0.0563
132 | AACATCCC | 0.141
133 | GTATGCTA | -0.0379
134 | CGACCACA | -0.136
135 | AGCTAGAT | -0.104
136 | CGGATCAC | 0.277
137 | ATCGGCGA | 0.128
138 | GTGCCGTA | 0.16
139 | ATTGCCGG | 0.348
140 | CAGGTCGG | -0.119
141 | GCTTCCTA | 0.0691
142 | GTGTGGGA | -0.0509
143 | TGGGTCAA | -0.147
144 | CGGGGGGA | -0.373
145 | AGGGAACC | -0.101
146 | AAATGCCC | -0.175
147 | CGGCCGTC | 0.278
148 | AGAGTGGC | -0.217
149 | GGGCAAGA | 0.106
150 | CCCGAGCC | 0.155

Row | Sequence | PBM E-score
151 | AACCGGCT | 0.264
152 | ATTGGTAG | -0.0488
153 | AAATATGA | 0.0794
154 | CCGGTACG | -0.00725
155 | CCGCCGAC | 0.109
156 | CGCTTTAC | -0.137
157 | AGTGCCGG | 0.337
158 | ACGGAAGA | 0.262
159 | GCGGATAA | 0.224
160 | CAAGTAGC | -0.216
161 | CCCATGAC | -0.117
162 | TATATCGA | 0.161
163 | ATTGTCCA | 0.143
164 | AATTATCA | 0.221
165 | GATTTCGA | 0.042
166 | ATACTCCA | -0.081
167 | TACTATGA | 0.142
168 | AAGCCGAT | 0.356
169 | GAGCCTAA | -0.0836
170 | TCCTGCAA | -0.0596
171 | CAAACGGA | 0.267
172 | AATATATG | 0.153
